Source: PubChem
HSP90 inh – HSP90 inhibitors, primary screen, cell lysate, luminescence; Heat shock protein HSP 90 (rabbit reticulocyte lysate; luciferase refolding); Rabbit reticulocyte lysate, luciferase refolding luminescence, 3 h; inhibition, % at 5.6 µM; 290,000 compounds, 0.91% hits; AID 1789, 2009;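 active means inhibition above the screen-wide mean plus 3 SD, computed separately per campaign, cut at about 16% in these data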;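 further: inhibitors lower the luminescence because luciferase stays unfolded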
HSF1 activator – HSF-1 activators, primary screen, NIH3T3-HGL cells, MG132 stress, luminescence, single point; 300,000 compounds, 1.7% hits; NIH3T3-HGL HSF-1 luciferase reporter, 8 h; 100% = twice DMSO control signal; activation, % at 9 µM;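 active means mean replicate activation of at least 50% with a set share of replicates each reaching 50%; inconclusive means only one of those two conditions met; inactive means mean below 50% and too few replicates reaching it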
Platelet DG rel – inhibitors of platelet dense granule secretion, primary screen, cell-based, MLPCN, human platelets. human platelet-rich plasma, SFLLRN dense granule ATP release, luminescence. inhibition, %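 (compounds screened at 7.5 µM in platelet-rich plasma)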. 300,000 compounds, 0.22% hits;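 active means mean replicate score, as percent of positive control, at or above 50; inconclusive means mean below 50 but at least one replicate at or above 50; inactive means mean and every replicate below 50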
MPTP block – mitochondrial permeability transition pore inhibitors, primary screen, biochemical, isolated mouse mitochondria, absorbance; Ca2+ swelling absorbance, 30 min; inhibition, % at 10 µM; 360,000 compounds, 1.4% hits;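 active means inhibition of 50% or more, scaled per plate between neutral and stimulator controls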
dFosB activator – activators of delta FosB homodimer, primary screen, biochemical, fluorescence polarization, TAMRA-CDK5 oligo, single point | purified delta FosB; percent of positive-control signal above neutral wells | activation, % at 25 µM | Protein FosB (Mus musculus), P13346 | 340,000 compounds, 0.99% hits;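 active means mean activation above about 17%, with every replicate also reaching it, limit read from the data, passing the limit was not always enough; inconclusive means only one of the two conditions met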
Target sequence (P13346 whole entry, looked up): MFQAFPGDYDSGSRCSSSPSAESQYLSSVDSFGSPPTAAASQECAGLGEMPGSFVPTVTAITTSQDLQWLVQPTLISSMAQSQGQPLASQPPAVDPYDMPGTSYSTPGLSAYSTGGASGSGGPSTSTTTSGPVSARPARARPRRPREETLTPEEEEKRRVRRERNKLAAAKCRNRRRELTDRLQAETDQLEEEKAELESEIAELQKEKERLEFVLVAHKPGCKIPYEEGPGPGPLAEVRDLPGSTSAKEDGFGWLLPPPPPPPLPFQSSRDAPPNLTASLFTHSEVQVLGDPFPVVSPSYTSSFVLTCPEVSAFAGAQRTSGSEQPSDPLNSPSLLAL
HSF1 inh – HSF1 inhibitors in luciferase reporter cells, primary screen, cell-based, NIH3T3, luminescence; NIH3T3-HGL HSE-luciferase, MG132-induced, luminescence 8 h; hits give low values; activity change, negative = inhibition, % at 7.5 µM (by protocol); 300,000 compounds, 0.77% hits; AID 2098, 2009;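 active means more than half of replicate wells show activity change below -50%, luminescence cut by over half; inconclusive means some wells, but at most half, below -50%; inactive means no replicate well below -50%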;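 further: luciferase reports HSF-1 transcriptional activity via heat shock element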
Each line names hits and unclear results; the compound was inactive in the other large screens. Hits are enriched below; roughly 4.9% of the tested compounds scored in any of these assays.

O=C(OCC(=O)N1CCN(C(=O)c2ccco2)CC1)c1sc2cc(F)ccc2c1Cl	HSF1 inh -55
C/C(N)=C(/C#N)C(=O)CSc1nnc(Nc2ccccc2C)s1	HSF1 activator 70.9
COCc1cc(=O)[nH]c(Nc2nc3ccccc3o2)n1	HSF1 activator 83.8
CCOC(=O)C1=NN(C(=O)COc2ccccc2)C(O)(c2ccc(Cl)cc2)C1 (stereo not drawn)	HSF1 activator 122
CCC(c1nnnn1CCc1ccccc1)N(Cc1ccco1)Cc1cc2c(C)ccc(C)c2[nH]c1=O (stereo not drawn)	HSF1 activator 127.6
Cc1nc(NC(=O)/C=C/c2ccc(Cl)cc2Cl)sc1C(=O)N(C)C	HSF1 inh -76
O=C(CCc1nc2ccccc2c(=O)[nH]1)NCc1ccco1	HSF1 inh -65
O=[N+]([O-])c1ccc(C(O)CSC(=S)N2CCCCC2)cc1 (stereo not drawn)	HSF1 activator 70.5
O=C(Cn1nnc(-c2ccccc2F)n1)Nc1ccc2c(c1)OCCO2	none
COc1ccc(-c2cc(C(=O)Nc3ccc(C)c(N)c3)c3ccccc3n2)cc1	HSF1 activator 74
Cc1nccn1Cc1cccc2ccccc12	HSF1 inh -53
CCOc1ccc(N(C(=O)c2cnccn2)C(C(=O)NC2CCCCC2)c2ccc(O)cc2)cc1 (stereo not drawn)	none
O=C(c1cc(COc2ccc(F)c(F)c2)on1)N1CCN(C2CCCCC2)C(=O)C1	none
CCOC(=O)c1c(NC(=O)c2nn(CC)cc2Br)c(C#N)nn1-c1ccccc1	HSF1 activator 52
CCN(CC)S(=O)(=O)c1ccc2c(c1)N(CC(=O)Nc1cccnc1Cl)C(=O)CO2	none
CCC(=O)N1CCc2cc(S(=O)(=O)NCCC(=O)Nc3cc(C)cc(C)c3)ccc21	none
COc1ccc(/C=N\Nc2ccc([N+](=O)[O-])cc2[N+](=O)[O-])c(C(=O)O)c1OC	none
COc1ccc(OCCCCn2c(CO)nc3ccccc32)cc1	HSF1 inh -53.7
Fc1cccc(Cl)c1/C=C/c1cnc2ccccc2n1	HSP90 inh 16.7
O=S(=O)(c1ccc(Cl)c(NC(=S)N/N=C/c2ccc(O)cc2)c1)N1CCOCC1	HSF1 activator 56.1
Cc1cccn2cc(-c3ccc(Cl)cc3)nc12	none
O=[N+]([O-])c1ccc(O)c(C=Nc2ccc3oc(Cc4ccc(Cl)cc4)nc3c2)c1	HSF1 inh -74 (no result: MPTP block, dFosB activator)
Cc1nnc(SCC(=O)N(CC(C)C)c2c(N)n(CC(C)C)c(=O)[nH]c2=O)n1-c1ccccc1	none
COc1ccc(NC(=O)c2cc(S(=O)(=O)N3CCc4ccccc43)cn2C)cc1	Platelet DG rel 97.9
CC(C)n1c(-c2ccc(N(C)C)cc2)nc2ccccc21	none (no result: HSF1 activator, Platelet DG rel, HSF1 inh)
CCC(c1nnnn1Cc1ccco1)N(CCc1ccccc1)Cc1cc2cc(C)ccc2[nH]c1=O (stereo not drawn)	none (no result: HSP90 inh)
Cc1ccc(-n2c(C)cc(C(=O)COc3c(CO)cc(F)cc3CO)c2C)cc1C	HSF1 activator 56
CCCCCCC(=O)c1c(C)[nH]c(C(=O)OCC)c1C	HSF1 activator 53.2
O=C(/C=C/c1ccc([N+](=O)[O-])cc1)N1CCN(S(=O)(=O)c2cccs2)CC1	none
Cc1ccc(NC(=O)C2=C(c3ccccc3)S(=O)(=O)CCS2(=O)=O)cc1	HSF1 inh -74.9
O=[N+]([O-])c1ccc(-c2ccc(/C=N/Nc3nc(NCc4ccccc4)nc(N4CCOCC4)n3)o2)cc1	dFosB activator 21
O=S(=O)(c1ccc(-n2cnnn2)cc1)N1CCNCC1	HSF1 activator 82.6
CC1(C(=O)NCc2ccc(C(F)(F)F)cc2)CCN1Cc1ccccc1OC(F)F (stereo not drawn)	none (no result: HSP90 inh, HSF1 activator, Platelet DG rel, dFosB activator, HSF1 inh)
COc1cccc(/C=C/C(=O)c2ccc(C)c([N+](=O)[O-])c2)c1	none
CC(C)(C)c1nc(Sc2ccc([N+](=O)[O-])cn2)n[nH]1	none
O=C(CSc1cn[nH]n1)Nc1ccccc1C(=O)O	none
CC(=O)NCc1cn2c(C)csc2n1	Platelet DG rel 83
